These results are taken from PubChem BioAssay (NCATS).

Inconclusive results are not listed. Entries that show only a call come without a potency. Activity calls are given as the source filed them. Calls follow the shape of the dose curve; as a rule, active = well fitted curve in the direction sought with a large enough effect; inconclusive = small, poorly fitted or top-dose-only effect, or another doubt; inactive = no such curve, though single readings can be large; an effect the other way counts as inactive or inconclusive. *1 amine or outer side, *2 acyl side, *3 side chain or, on linkers, in order; H or OH if unused. Where a SMILES comes first, the peptide text is derived from it. Bridges are numbered along the chain shown (N, C = ends). [ ]: non-standard residue; d: D form. The star is where a group is joined. ξ: configuration not given here. ξhTyr(3S-OH,4S-OH,3'-OSO3H) = NC(C(=O)O)[C@H](O)[C@@H](O)c1ccc(O)c(OS(=O)(=O)O)c1; Orn(4R-OH,5R-OH) = O=C([C@H](C[C@@H](O)[C@@H](O)N[*:3])N[*:1])[*:2]; X2 = CCCCCOc1ccc(-c2cc(-c3ccc(C(=O)*)cc3)no2)cc1; X3 = C[C@H]1CN([*:1])C(C(=O)[*:2])[C@H]1O; ξGln(3R-OH) = NC(=O)C[C@@H](O)C(N)C(=O)O; ξPro(4R-OH) = O=C(O)C1C[C@@H](O)CN1; ξThr(3R) = C[C@@H](O)C(N)C(=O)O

A short description of one assay: HepG2 cells viability qHTS for Zika virus inhibitors (AID 1347168). The conditions noted are these: Zika counter-screen; series mostly up to 45.9 µM. Summed up:
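Counter-screen for cytotoxicity of hits from NS2B-NS3 protease qHTS. Overnight-attached cells (2.5 x 10^5 cells/mL, DMEM/4% FBS) were dosed in titration, incubated 24 to 48 hours, then assayed by CellTiter Glo.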
A general note: qHTS replaces the single test concentration by a dilution series.
On to `COc1cc(Nc2nc3ccccc3nc2NS(=O)(=O)c2cccc(NC(=O)c3ccc(C)c(OC)c3)c2)cc(OC)c1`, for which the outcome was inactive.
Still for that read-out and setting: next, `C/C=C/C=C/C=C/C(=O)O[C@@H]1[C@@H](OC)C2=C(C(=O)N(C(CCC(=O)O)C(=O)O)C2)[C@@]2(C)CCCC(C)(C)[C@H]12` (some centres undefined): “inactive”; `COc1cc(/C=C/c2ccccc2)c(C(=O)O)c(O)c1CC=C(C)C`: “inactive”.
Take `COc1cccc(CNc2ccc(S(=O)(=O)Nc3nc4ccccc4s3)cc2)c1O`: the molecule was called inactive.
Still for that read-out and setting: next, `COc1cc2c(c(O)c1OC/C=C(\C)CC/C=C(/C)CCC=C(C)C)CN(C(CCC(=O)O)C(=O)O)C2=O` (centres undefined): “inactive”; `Cc1cc(C)c2nc(-c3ccccn3)cc(C(=O)Nc3ccc(S(=O)(=O)Nc4onc(C)c4C)cc3)c2c1`: “inactive”; `CC(C)CC(c1c(O)c(C=O)c(O)c(C=O)c1O)C1CCC(C)(O)C2CC(C(C)(C)O)CCC12C` (centres undefined): “inactive”.
Same read-out and setting: the result for `CCOc1ccc(-c2cc(NC(=O)c3c(F)cccc3F)c(C(=O)O)s2)cc1` reads “inactive”.
On the same count and under the same terms, next, `Cc1ccccc1NC(=O)Nc1ccc(CN2C(=O)N([C@@H](CC(C)C)C(=O)N[C@@H](CC(=O)O)c3ccccc3)C(=O)C2(C)C)cc1`: “inactive”; `C=C1C2CCC3CC2(CC(O)C2(O)C1CC(OC1OC(CO)C(O)C(O)C1O)C2(C)C)CC3(C)O` (centres undefined): “inactive”; `C=C1CCC2C(C)(C)CCC[C@]2(C)[C@H]1CC/C(C)=C/C(=O)O` (some centres undefined): “inactive”.
Regarding `O=C(O)C1(c2ccc(-c3ccc(Cl)c(Cl)c3)c(F)c2)CC1`, the result was inactive.
On the same count and under the same terms, the result for `CCc1nnc(NS(=O)(=O)c2ccc(NC(=S)NC(=O)/C=C/c3ccc(F)cc3)cc2)s1` reads “inactive”; that for `COc1cnc(-c2ccc(Cn3c(CC(C)(C)C(=O)O)c(SC(C)(C)C)c4cc(OC[C@@H]5Cc6ccccc6N5C(C)=O)ccc43)cc2)nc1`, “inactive”.
The same measure, in the same setting: the result for `C=C1C2CCC3C(CCC4[C@@]3(C)CCC[C@@]4(C)C(=O)O)(C2)[C@@H]1OC(=O)/C(C)=C\C` (some centres undefined) reads “inactive”; that for `C=CC1(C)C=C2CC[C@H]3[C@@](C)(C(=O)O)CCC[C@]3(C)C2CC1` (some centres undefined), “inactive”.
Still for that read-out and setting: next, `CCCCCOc1ccc(-c2cc(-c3ccc(C(=O)N[C@H]4C[C@@H](O)[C@@H](O)NC(=O)C5[C@@H](O)[C@@H](C)CN5C(=O)C([C@H](O)CC(N)=O)NC(=O)C([C@H](O)[C@@H](O)c5ccc(O)c(OS(=O)(=O)O)c5)NC(=O)C5C[C@@H](O)CN5C(=O)C([C@@H](C)O)NC4=O)cc3)no2)cc1` (stereo partly drawn) (X2-[Orn(4R-OH,5R-OH)][ξThr(3R)][ξPro(4R-OH)][ξhTyr(3S-OH,4S-OH,3'-OSO3H)][ξGln(3R-OH)][X3]; lactam 1-C): “inactive”; `CC(=O)OC12CC(C)C(OC(=O)c3ccccc3)C1/C=C(/C)C(OC(=O)c1ccccc1)CC(=O)C(C)(C)/C=C/C(C)C2=O` (centres undefined): “inactive”.
Take `COc1cc(Nc2ccc([N+](=O)[O-])cc2C(=O)O)cc2ccccc12`: the result was inactive.
Same read-out and setting: next, `C/C(=C\CCC(C)CCO)C(=O)OC[C@H]1O[C@@H](O[C@@H]2OC=C(C(=O)O)[C@H]3CC[C@](C)(O)[C@@H]23)C(O)[C@@H](O)C1O` (some centres undefined): “inactive”; `COc1cc(C)c(C(=O)OC2C(C)OC(OC3CCC(C)C4C3C=C(C)C3/C(C)=C\CC/C(C)=C/C5(C)C=C(C(=O)O)C(C)CC56OC(=O)/C(=C(\O)C34C)C6=O)C(O)C2O)c(OC)c1` (centres undefined): “inactive”.
Same read-out and setting: next, `Cc1ccc2[nH]c(=O)c(C3=NN(C(=O)CCC(=O)O)C(c4ccc(Br)cc4)C3)c(-c3ccccc3)c2c1` (centres undefined): “inactive”; `O=C(O)CC1CCC(c2ccc(-c3ccc(Nc4ccc(C(F)(F)F)nc4)cn3)cc2)CC1` (centres undefined): “inactive”.

The nature of another assay: Tertiary RLuc qRT-PCR qHTS assay for Zika virus inhibitors (AID 1347169). Also: nearly all actives have a fitted effect of over 55% in size. Also: potency is read from the fitted curve at half-maximal effect. As to conditions: infected Vero cells, reporter luminescence, 48-72 h; series mostly up to 45.9 µM. Summed up:
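Luminescence read-out: live-cell Renilla luciferase substrate applied to infected Vero cells, signal measured after 1-1.5 hrs. Cells had received compound before ZIKV-RLuc (Cambodian strain, MOI 1-2) infection and were incubated 48-72 hrs at 37 degrees C.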
(In general: Real-time PCR tracks product formation cycle by cycle.)
Regarding `C/C=C/C=C/C=C/C(=O)O[C@@H]1[C@@H](OC)C2=C(C(=O)N(C(CCC(=O)O)C(=O)O)C2)[C@@]2(C)CCCC(C)(C)[C@H]12` (some centres undefined), the Potency result is “inactive”.
Same read-out and setting: next, `COc1cccc(CNc2ccc(S(=O)(=O)Nc3nc4ccccc4s3)cc2)c1O`: 0.186 µM (active); `CC(C)CC(c1c(O)c(C=O)c(O)c(C=O)c1O)C1CCC(C)(O)C2CC(C(C)(C)O)CCC12C` (centres undefined): “inactive”.
With `Cc1ccccc1NC(=O)Nc1ccc(CN2C(=O)N([C@@H](CC(C)C)C(=O)N[C@@H](CC(=O)O)c3ccccc3)C(=O)C2(C)C)cc1`, the Potency result is “inactive”.
Still for that read-out and setting: the result for `C=C1C2CCC3CC2(CC(O)C2(O)C1CC(OC1OC(CO)C(O)C(O)C1O)C2(C)C)CC3(C)O` (centres undefined) reads “inactive”; that for `C=C1CCC2C(C)(C)CCC[C@]2(C)[C@H]1CC/C(C)=C/C(=O)O` (some centres undefined), “inactive”.
In the case of `O=C(O)C1(c2ccc(-c3ccc(Cl)c(Cl)c3)c(F)c2)CC1`, the Potency result is “inactive”.
Same read-out and setting: next, `CCc1nnc(NS(=O)(=O)c2ccc(NC(=S)NC(=O)/C=C/c3ccc(F)cc3)cc2)s1`: 23.4 µM (active); `C=C1C2CCC3C(CCC4[C@@]3(C)CCC[C@@]4(C)C(=O)O)(C2)[C@@H]1OC(=O)/C(C)=C\C` (some centres undefined): “inactive”.
On the same count and under the same terms, next, `CC(=O)OC12CC(C)C(OC(=O)c3ccccc3)C1/C=C(/C)C(OC(=O)c1ccccc1)CC(=O)C(C)(C)/C=C/C(C)C2=O` (centres undefined): 2.76 µM (active); `O=C(O)CC1CCC(c2ccc(-c3ccc(Nc4ccc(C(F)(F)F)nc4)cn3)cc2)CC1` (centres undefined): 16.5 µM (active).
